HT1080 IDH1KD tx: HT-1080 IDH1 knockdown cell toxicity (counter line); AID 686971; HT-1080 IDH1 knockdown viability, ATP luminescence, 48 h; 2% of 360,000 active; Potency, µM (highest dose often 46.1 µM), inactives show at the highest dose activity, negative = toxicity, most hits filed as cytotoxic;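 further: 0% = DMSO wells and -100% = cell-free medium wells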
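Using the IDH1-knockdown HT-1080 line run in the same batch and compound series as the NT line, viability after 48 h at 37 °C was determined by CellTiter-Glo luminescence and expressed as % activity.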
KB-V1 MDR tox: kills drug-selected multidrug resistant KB-V1 cells; 3.4% of 400,000 active; AID 1347076; Potency, µM (doses to about 46.1 µM), actives largely listed as cytotoxic; KB-V1 MDR cells viability, CellTiter-Glo, 72 h; further: nearly all actives have a fitted effect of over 60% in size
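In this primary screen, KB-V1 cells overexpressing P-gp are incubated with library compounds (lowest to highest concentration) for 72 h at 37 degrees C before a luminescent ATP viability read.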
DT40 TDP1 CPT: DT40-hTDP1 cell growth loss with CPT; chicken DT40 Tdp1-/-;hTDP1 cells + 20 nM CPT, ATP luminescence, 48 h; Potency, µM (titrated, usually from 46.2 µM), for the others: at the highest dose activity change, negative = growth inhibition, hits mostly inhibitors; 12% of 420,000 active; AID 686979; further: nearly all actives have a fitted effect of over 55% in size
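Chicken DT40 Tdp1-/- cells stably complemented with human TDP1 were seeded at 400 cells/well in medium containing 20 nM camptothecin, exposed to pin-transferred compounds, and grown at 37 °C for at least 48 hr. Viability was read as ATP luminescence.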
TDP1 cell noCPT: qHTS for Inhibitors of human tyrosyl-DNA phosphodiesterase 1 (TDP1): qHTS in cells in absence of CPT; DT40 Tdp1-/- hTDP1 cells, no CPT, ATP luminescence, 48 h; Potency, µM (doses to about 46.2 µM), without a hit: top-dose activity change, negative = growth inhibition, usual class: inhibitors; 15% of 420,000 active; further: nearly all actives have a fitted effect of over 55% in size
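Compound effects on proliferation are scored in DT40 Tdp1-/-;hTDP1 cells in the absence of CPT. ATP levels (CellTiter-Glo luminescence) are recorded after a ≥48 hr, 37 °C incubation.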
HT1080NT lethal: kills 2HG-producing HT-1080-NT fibrosarcoma cells. HT-1080-NT fibrosarcoma viability, CellTiter-Glo ATP luminescence, 48 h. Potency, µM (top dose mostly 46.1 µM), for inactives: at the highest dose activity, negative = less viability, usual class: cytotoxic. 1.6% of 360,000 active. AID 686970;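 further: NT is the 2HG producing partner of a matched IDH1 knockdown line; 0% = DMSO-treated cells and -100% = media-only wells without cells; nearly all actives have a fitted effect of over 55% in size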
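Fibrosarcoma NT cells, 750 per well in 5% FBS RPMI, were exposed to compound for 48 hours. Viability: CellTiter-Glo luminescence.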
KB-3-1 tox: kills parental KB-3-1 adenocarcinoma cells. KB-3-1 viability, CellTiter-Glo ATP luminescence, 72 h. Potency, µM (top dose mostly 46.1 µM), usual class: cytotoxic. AID 1347075. 1.4% of 400,000 active; further: nearly all actives have a fitted effect of over 60% in size
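Parental KB-3-1 adenocarcinoma cells in phenol-red-free DMEM with 10% FBS were pin-treated with compounds at several concentrations, incubated 72 h at 37 °C, and viability read by CellTiter-Glo luminescence; concentration-effect curves were fitted after normalization.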
* hit, by the source's call; i = inactive; ? = inconclusive; · = not tested or not shown; [ ] = another dose, or the depositor's remark. Compounds with a hit are over-represented: about 19% of the library has one in this group of screens. The call rests on the fitted dose curve; in most records, active means well fitted curve in the direction sought with a large enough effect; inconclusive means small, poorly fitted or top-dose-only effect, or another doubt; inactive means no such curve, though single readings can be large; an effect the other way counts as inactive or inconclusive. Unless noted, on the % scale 0 is the no-effect control and ±100 the full control effect; potency means the concentration at half of the fitted maximal effect.

SMILES	HT1080 IDH1KD tx	KB-V1 MDR tox	DT40 TDP1 CPT	TDP1 cell noCPT	HT1080NT lethal	KB-3-1 tox
COc1ccc(CCNC(=O)c2cc(S(=O)(=O)N3CCCCC3)ccc2Cl)cc1	-0.4%	i	25.9µM*	16.4µM*	0.2%	i
CCCCc1c(-c2ccc(F)cc2)ncn1CCc1ccccc1OC	?	11.6µM*	?	20.6µM*	?	?
Cc1ccc(Cl)cc1N1CCN(C(=O)c2cc(S(=O)(=O)N3CCCCCC3)cn2C)CC1	·	i	?	?	·	i
CCOc1ccccc1NC(=O)C(Cc1ccccc1)NS(=O)(=O)c1ccc2c(c1)oc(=O)n2C (stereo not drawn)	·	i	?	8.5%	·	i
c1ccc(COc2ccc(OCCCN3CCCC3)cc2)cc1	-17.7%	?	7.6%	?	-11.3%	i
C=CCn1c(SCC(=O)Nc2c(C)n(C)n(-c3ccccc3)c2=O)nc2sc(C)c(-c3ccccc3)c2c1=O	-25.7%	i	29.1µM*	?	-15.4%	i
CN(C)CCNC(=O)c1cccc2nc3c(ccc4ccccc43)nc12	?	20.6µM*	5.8µM*	4.61µM*	?	7.31µM*
CN(C)c1ccc(-c2n(C)c3ccccc3[n+]2C)cc1	8.91µM*	i	1.64µM*	0.82µM*	5.62µM*	2.91µM*
CCOc1ccccc1CNC(=O)c1cc2oc3ccccc3c2n1CC	?	?	25.9µM*	18.4µM*	-28.0%	?
CCN(CC)S(=O)(=O)c1cccc(-c2nn(-c3ccccc3)cc2/C=C(\C#N)C(=O)NCc2ccco2)c1	15.8%	?	?	?	2.4%	i
O=C(Nc1ccc(-c2nc3cc(NC(=O)c4cccs4)ccc3o2)cc1)c1cccs1	7.4%	?	11.2µM*	12.6µM*	7.3%	?
O=C(Nc1cccc(S(=O)(=O)N2CCCC2)c1)[C@@H]1O[C@H](CO)[C@@H](O)[C@H]1O	29.1%	i	5.4%	-0.5%	21.1%	i
COc1ccc(CCNC(=O)c2cc(Cl)nc3ccccc23)cc1	0.8%	i	?	-0.6%	4.4%	i
O=C(CCS(=O)(=O)c1ccccc1)Nc1nc2cc3c(cc2s1)OCO3	?	i	?	?	-29.9%	i
O=C(CCc1nc2ccccc2c(=O)[nH]1)Nc1nnc(SCc2ccccc2F)s1	3.8%	i	13µM*	16.4µM*	11.0%	i
CC1CN(S(=O)(=O)c2cc(C(=O)N(CCc3ccccc3)Cc3ccccc3)ccc2Cl)CC(C)O1 (stereo not drawn)	-12.8%	?	11.6µM*	10.3µM*	-14.6%	i
Cc1cccc(/C=N/NC(=O)c2cc(Br)ccc2OCc2ccccc2)n1	18.4µM*	i	?	23.1µM*	?	i
CCN1CCN(c2cc(C)c3cc(NC(=O)/C=C/c4ccc(OCCC(C)C)cc4)ccc3n2)CC1	·	·	4.61µM*	4.11µM*	·	·
CCOc1ccc(NC(=O)CN2CCN(CC(=O)Nc3cccc(F)c3)CC2)cc1	-0.5%	i	?	-21.9%	-11.3%	i
COc1ccccc1CNC(=O)CSc1nc2nc(C)c(Cc3ccccc3C)c(C)n2n1	·	?	14.6µM*	5.17µM*	·	?
CCn1c(CNc2ccc(Cl)cc2)nnc1SCCN1CCCCC1	-3.9%	i	20.6µM*	18.4µM*	-6.4%	i
CN(C)S(=O)(=O)N1CCN(CC(O)COc2ccc(-c3ccccc3)cc2)CC1 (stereo not drawn)	-7.1%	i	20.6µM*	11.6µM*	-12.8%	i
CCn1ccc2cc(S(=O)(=O)N3CCC(C(=O)NCc4cccc(C)c4)CC3)ccc21	·	i	?	?	·	i
CC(Cc1ccsc1)NC(=O)CCc1nnc(COc2ccccc2)o1 (stereo not drawn)	8.8%	i	2.0%	7.1%	8.5%	i
O=c1cc(CN2CCN(c3ccc(F)cc3)CC2)c2cc3c(cc2o1)CCCC3	1.2%	?	18.4µM*	?	-2.3%[9.24 µM]	?
SMILES	HT1080 IDH1KD tx	KB-V1 MDR tox	DT40 TDP1 CPT	TDP1 cell noCPT	HT1080NT lethal	KB-3-1 tox
CN1CCN(c2nc3c(c(=O)n(C)c(=O)n3C)n2Cc2cccc(Br)c2)CC1	-4.1%	i	-23.0%	-6.6%	-4.8%	i
CC(C)CCSc1nc2c(c(=O)n(C)c(=O)n2C)n1Cc1ccccc1Cl	·	?	6.4%	-17.5%	·	i
CCc1nc2ccc(C(=O)NCC3CCCCC3)cn2c1N(C)Cc1ccc(OC)cc1	?	?	?	?	?	i
COc1cc(/C=C/C(=O)N2CCC=CC2=O)cc(OC)c1OC	4.11µM*	?	2.06µM*	1.84µM*	5.8µM*	?
Nc1nc(SCc2ccc([N+](=O)[O-])cc2)c2ncn([C@@H]3O[C@H](CO)[C@@H](O)[C@H]3O)c2n1	·	·	-2.3%	-27.3%	·	·
COc1cc(C(C)=O)ccc1OCC(=O)NCCCn1nc(C)cc1C	-9.4%	?	-0.2%	?	-5.1%	i
COc1ccc(C(=O)/C=C/C(=O)N(CC(=O)NCCC(C)C)Cc2cccs2)c(O)c1	-15.7%	10.3µM*	1.84µM*	?	-1.8%	i
Cc1ccc(C)c(-n2c(C)cc(/C=N/NC(=O)c3c(C)nc4cc(C)ccn34)c2C)c1	?	i	?	20.6µM*	1.1%	i
Cc1ccc(Cl)cc1N1CCN(C(=O)CN2C(=O)COc3ccc(S(=O)(=O)N4CCC(C)CC4)cc32)CC1	·	?	·	·	·	i
COc1ccc(N2C(=O)NC(NS(=O)(=O)c3ccc(NC(C)=O)cc3)(C(F)(F)F)C2=O)cc1 (stereo not drawn)	11.6%	i	-15.0%	1.7%	2.2%	?
CCN(CC)S(=O)(=O)c1cnccc1N1CCN(c2cccc(Cl)c2)CC1	-20.1%	i	?	16.4µM*	-10.0%	10.3µM*
O=C(CSc1nccc(=O)[nH]1)Nc1ccc(N2CCOCC2)cc1	5.5%	i	-4.5%	0.9%	3.0%	i
COc1ccc([N+](=O)[O-])cc1C1NN=C(c2ccccc2O)S1 (stereo not drawn)	?	i	3.66µM*	3.26µM*	?	i
COc1ccc(/C=N/n2cnc3c([nH]c4ccc(F)cc43)c2=O)cc1CN1CCCC1	-1.4%	?	5.17µM*	3.26µM*	0.2%	?
CN1C(=O)Cc2cc(S(=O)(=O)CCC(=O)N3CCN(c4ccc(Cl)cc4)CC3)ccc21	·	i	20.6µM*	14.6µM*	·	i
CCOC(=O)c1c(-c2ccccc2)csc1NC(=O)c1cc(-c2ccc(C)c(F)c2)on1	·	i	4.1%	-4.1%	·	i
Cc1oc2c(C)c3oc(=O)c(CC(=O)N4CCCCC4)c(C)c3cc2c1C	·	·	20.6µM*	20.6µM*	·	·
CCCc1ccc(C(=O)NNc2cc(Cl)ccc2Cl)cc1	?	i	?	23.1µM*	?	i
CCN(CC)C(=O)CSc1nc2ccc(NC(=O)CSc3nnc(COc4ccccc4C)n3C)cc2s1	-27.6%	i	?	?	-17.4%	i
CCOc1ccccc1C(=O)Nc1cc(-c2nc3cccnc3s2)ccc1C	·	·	8.2µM*	5.17µM*	·	·
CC1(C(=O)NS(=O)(=O)Cc2ccccc2)CCN1C(=O)CCc1ccccc1 (stereo not drawn)	?	i	3.7%	1.3%	9.5%	i

Screens deposited in PubChem BioAssay by National Center for Advancing Translational Sciences (NCATS).
